# Screens deposited in PubChem BioAssay by several laboratories.
# Autofluor counter = flagged as autofluorescent in microsphere protease counterscreen | AID 624483 | compound autofluorescence counterscreen, microsphere flow cytometry; stronger effect = higher value | fluorescence intensity (concentration not given with the values) | actives 3.1% (n = 360,000); in the data active = fluorescence intensity above about 16000; inconclusive = no clear call, values can overlap the other calls
# BoNT A protease = BoNT A light chain protease inhibition | multiplex microsphere protease substrate cleavage, flow cytometry | inhibition, % at 10 µM | actives 0.17% (n = 360,000) | AID 588499; note: plate controls were buffer without enzyme for full effect and enzyme alone for no effect
# Anthrax LF inh2 = blocks Bacillus anthracis lethal factor protease | P15917 | multiplex microsphere protease cleavage assay, LF | inhibition, % at 10 µM | actives 0.12% (n = 360,000) | AID 588501; note: plate controls were buffer without enzyme for full effect and enzyme alone for no effect
# Target sequence (P15917 whole entry, looked up): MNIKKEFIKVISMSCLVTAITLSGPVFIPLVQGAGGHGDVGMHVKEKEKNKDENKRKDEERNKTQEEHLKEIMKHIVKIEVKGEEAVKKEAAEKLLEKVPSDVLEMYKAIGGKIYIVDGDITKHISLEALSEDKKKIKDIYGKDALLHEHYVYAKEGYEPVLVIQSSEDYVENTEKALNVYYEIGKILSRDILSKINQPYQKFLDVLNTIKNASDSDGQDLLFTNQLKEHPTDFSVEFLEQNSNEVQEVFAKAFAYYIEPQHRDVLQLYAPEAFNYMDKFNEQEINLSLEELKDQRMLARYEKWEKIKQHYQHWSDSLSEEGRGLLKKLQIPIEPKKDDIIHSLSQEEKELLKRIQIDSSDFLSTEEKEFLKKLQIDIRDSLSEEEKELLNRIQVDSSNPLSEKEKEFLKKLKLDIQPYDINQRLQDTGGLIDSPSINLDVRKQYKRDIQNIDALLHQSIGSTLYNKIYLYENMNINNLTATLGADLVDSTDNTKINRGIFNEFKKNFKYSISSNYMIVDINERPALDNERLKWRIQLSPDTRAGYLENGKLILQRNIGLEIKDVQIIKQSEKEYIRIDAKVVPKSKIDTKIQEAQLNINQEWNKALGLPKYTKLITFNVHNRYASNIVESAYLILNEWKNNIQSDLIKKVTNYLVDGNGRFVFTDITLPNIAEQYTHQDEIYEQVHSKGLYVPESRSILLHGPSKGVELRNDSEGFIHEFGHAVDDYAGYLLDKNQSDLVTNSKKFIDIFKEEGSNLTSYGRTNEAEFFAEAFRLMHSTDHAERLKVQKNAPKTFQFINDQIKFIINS
# BoNT F protease = inhibitors of Botulinum neurotoxin F light chain protease | Multiplex microsphere protease cleavage assay, flow cytometry | inhibition, % at 10 µM | actives 0.22% (n = 360,000) | AID 588497; in the data active = inhibition above about 35%, passing the limit was not always enough; inconclusive = no clear call, values can overlap the other calls; note: plate controls were buffer without enzyme for full effect and enzyme alone for no effect
# FBA Mtb inh = inhibits M. tuberculosis FBA enzyme; actives 2.3% (n = 360,000); P9WQA3; purified M. tuberculosis FBA, fluorescence read-out; inhibition, % at 1 µM; in the data active = inhibition above about 27%;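 note: 0% = vehicle and 100% = reference inhibitor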
# GDH-TPI inh = inhibits GDH-TPI coupling enzymes, artifact for Mtb FBA screen; GDH-TPI coupled enzyme counterscreen, NADH absorbance; inhibition, % at 4.8 µM; actives 1.2% (n = 360,000); AID 588335; in the data active = inhibition above about 30%;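 note: 0% = DMSO wells and 100% = wells lacking the enzyme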
# * marks the source's active call; other numbers are inactive results; ? = inconclusive; . = no result shown; + = active, no number. An excerpt weighted towards active compounds, which were near 6.7% of everything screened. Cut-off read from the data, not from the text of the source, unless noted: active = inhibition above about 30%; inconclusive = no clear call, values can overlap the other calls; inactive = below that.
SMILES,Autofluor counter,BoNT A protease,Anthrax LF inh2,BoNT F protease,FBA Mtb inh,GDH-TPI inh
NC(=O)c1ccccc1NS(=O)(=O)c1ccc(F)cc1,4290,1,-4,2,23,-1
COc1ccccc1CN(C(=O)c1cnccn1)C(C(=O)NC1CCCCC1)c1cc(OC)c(OC)c(OC)c1 (stereo not drawn),3885,-3,-12,-3,-2,7
Oc1ccc2oc3c(c2c1/C=N/n1cnnc1)CCCC3,21898*,?,-1,-11,-1,27
CCc1nnc(NC(=O)c2ccc(NC(=O)C(C)C)cc2)s1,4198,0,-6,3,1,-2
O=[N+]([O-])c1ccc(Cl)cc1NCc1cccnc1,4411,5,2,?,-4,-12
COc1cccc(O)c1CN1CCCC(C(=O)c2ccccc2SC)C1 (stereo not drawn),4395,0,-4,1,1,1
CNc1cccc(-c2ccc(C(C)=O)s2)n1,3462,0,-3,2,0,5
CCN(CC)C(=O)CSc1nnc(CCN)o1,23987*,-2,-2,-2,0,17
Cc1nnc(SCc2nc3sc(C(=O)O)c(C)c3c(=O)[nH]2)s1,3484,2,0,17,0,7
O=C(CN1C(=O)COc2ccc(Cl)cc21)Nc1ccc2c(c1)OCCO2,17358*,?,1,-6,-5,2
Cc1cc(=O)oc2cc(OCC(=O)Nc3nnc(CC(C)C)s3)ccc12,4905,0,4,35*,6,2
CCOc1cccc(CN2CCC(Oc3ccc(C(=O)N4CCCC4)cc3)CC2)c1O,3606,0,-3,-1,-4,6
CC(=O)Oc1ccc2c(C)cc(=O)oc2c1C(=O)c1ccccc1,2852,-1,-6,-11,5,8
O=C(/C=C/c1ccccc1)NC(=S)NNC(=O)c1cccnc1,4063,-1,9,-23,2,15
CCOC(=O)CON1C(=O)c2ccccc2C1=O,2568,-1,0,-1,1,6
COc1ccc(-c2cc(C(=O)NCCCN3CCCC3=O)c3ccccc3n2)cc1,?,-2,1,-13,69*,16
CS(=O)(=O)N1CCN(C(=O)c2cc(-c3cccs3)nc3ccccc23)CC1,3663,3,3,15,125*,31*
COc1cc(/C=N/Nc2ccccn2)ccc1O,4705,-2,2,-7,1,25
CCCCn1c(N)c(N(CCOC)C(=O)COC(=O)COc2c(C)cc(C)cc2C)c(=O)[nH]c1=O,.,.,.,.,1,7
CCOC(=O)N1CCN(S(=O)(=O)c2ccc(OCC(=O)OC)c(C)c2)CC1,25177*,-7,-1,-11,3,4
COc1ccc(N2CCN(S(=O)(=O)c3c[nH]c(=O)[nH]c3=O)CC2)cc1,6072,2,-2,1,-1,-2
CNC(=S)N1N=C(c2ccc(C)cc2)CC1c1ccc(OC)c(OC)c1 (stereo not drawn),10025,3,3,1,6,17
Cc1cc(C)cc(-n2nc(C)cc2N)c1,16680*,?,0,0,1,11
Cc1cccn2c(=O)c3cc(C(=O)NC(C)c4ccccc4)c(=N)n(CCCn4ccnc4)c3nc12 (stereo not drawn),5800,0,1,-5,161*,0
CN(C)CCN1C(=O)C(O)=C(C(=O)c2cc3ccccc3o2)C1c1cccc(Br)c1 (stereo not drawn),22182*,?,-3,-6,-1,4
SMILES,Autofluor counter,BoNT A protease,Anthrax LF inh2,BoNT F protease,FBA Mtb inh,GDH-TPI inh
CCc1ccc(/C=N/Nc2ncnc3nc[nH]c23)cc1,.,.,.,.,3,71*
CC(C)(C)S(=O)(=O)c1cnc(N2CCCCC2)nc1N,5940,0,4,-3,2,2
CCN1CCN(CC(=O)c2c[nH]c3ccc(C)cc23)CC1,9143,-1,-2,-10,2,0
CCCC1(C)Nc2ccccc2-c2nc3ccccc3n21 (stereo not drawn),11262,0,-4,-12,179*,21
COc1ccc(OCCn2c(C)nc3ccccc32)cc1,3050,0,2,-4,2,8
O=C(Nc1ccc(C(=O)O)cc1)Nc1ccc([N+](=O)[O-])cc1,4125,1,-20,-36,1,22
Cc1occc1C(=O)NC(C)C1CCCO1 (stereo not drawn),11111,-1,0,-8,33*,-6
CCN(CC)c1ccc2cc(NC(=O)CCC(=O)O)c(=O)oc2c1,11219,-1,0,-7,31*,10
COc1ccc2[nH]c3nc(SCC(=O)NNC(=O)c4ccc(OC)c(OC)c4)nnc3c2c1,21437*,1,-2,0,0,41*
O=C(Nc1ccccc1)c1c(O)[nH]c(=S)[nH]c1=O,3833,0,1,4,4,2
c1ccc(-n2c(-c3ccncc3)nnc2-c2ccco2)cc1,16681*,0,-2,4,4,8
Cc1ccc2nc(-c3ccc4c(c3)OCCO4)cc(C(=O)O)c2c1,3367,-1,-4,4,14,24
COC(=O)c1cc(OC)c(OC)cc1NC(=S)N1CCC(C(N)=O)CC1,17588*,-4,-3,-6,1,13
CCOC(=O)Nc1ccc2c(CN3C(=O)NC4(CCCC4)C3=O)cc(=O)oc2c1,3498,0,0,-1,+,23
C(=N\Nc1nc2ccccc2[nH]1)/c1ccc2ncccc2c1,2603,1,-6,-18,2,33*
Cc1ccc(N(C(=O)CNC(=O)c2ccco2)C(C(=O)NC2CCCC2)c2cccnc2)cc1 (stereo not drawn),5056,-2,-4,-6,0,-1
CC1CCN(S(=O)(=O)c2ccc3c(c2)c(=O)c(C(=O)NC2CCCC2)cn3C)CC1,20721*,?,2,-4,4,3
Cc1cc2nc(-c3ccc[nH]c3=O)n(Cc3ccc(F)cc3)c2cc1C,3200,2,7,-12,198*,14
Cc1ccc(NCc2nnc(SCC(N)=O)o2)c(C)c1,4508,-1,-2,-6,-1,-3
Cc1cc(/C=C2/C(=O)N(C)C(=S)N2C)ccc1N1CCCC1,15497,36*,22,30,-2,-1
C=CCC(C(=O)OC)(C(=O)OC)c1ccc([N+](=O)[O-])cn1,22956*,?,2,-2,2,5
